# Compound activity (PubChem BioAssay)
# GLP1R cytotox – cytotoxic in the GLP-1 receptor inverse agonist counter-screen; 0.13% of 410,000 active; Potency, µM (doses to about 38.3 µM), for the others: at the top dose activity change, negative = inhibition, actives largely listed as inhibitors; AID 624418; HEK293 cAMP-luciferase reporter cells, luminescence, 24 h;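 further: loss of luciferase light is scored as toxicity; potency means the concentration at half of the fitted maximal effect; on the % scale 0 is the no-effect control and ±100 the full control effect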
#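 Luminescence readout: signal drop marks cytotoxicity. Plated cells grew 12 h at 37 °C, 5% CO2, received 23 nL compound for 24 h, then got luciferase reagent, read after 12 min at RT.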
# PTHR1 agonist – PTHR1 (human) receptor agonism; Q03431; HEK293 GP2 PTHR1 cells, GloSensor cAMP luminescence, 1 h; Potency, µM (top dose mostly 115 µM), for inactives: at the top dose activation, usual class: activators; 0.075% of 410,000 active; AID 743266; further: potency means the concentration at half of the fitted maximal effect; nearly all actives have a fitted effect of over 55% in size
#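 HEK-293-derived GP2 cells expressing PTHR1 and a GloSensor cAMP reporter, 3,000/well, plated overnight, given luciferin plus IBMX (each 0.5 mM as added) for 1 h at 37 °C, then compound for 1 h at 37 °C. Luminescence was read after 15 min at room temperature.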
# RGS4 inhibitor – blocks human RGS4-accelerated GTP hydrolysis; 0.039% of 390,000 active; Potency, µM (highest dose often 114 µM), inactives show at the highest dose activity change, negative = inhibition, actives largely listed as inhibitors; Transcreener GDP fluorescence polarization, RGS4-accelerated GTP hydrolysis; AID 504845; P49798; further: potency means the concentration at half of the fitted maximal effect; on the % scale 0 is the no-effect control and ±100 the full control effect; nearly all actives have a fitted effect of over 75% in size
#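 MLSMR compounds (23 nl, pin-transferred) preincubated 10 min at room temperature with a 500nM (2x) first reagent, then RGS4 at 900nM (2x) plus Transcreener GDP mix added; fluorescence polarization (620/688 nm) read before and after 90 min at 30 °C.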
# GLP1R inv ag – GLP-1 receptor (human) inverse agonism | P43220 | HEK293 GLP-1R CRE-luciferase, luminescence, 24 h; GLP-1R form is constitutively active | Potency, µM (doses to about 38.3 µM), inactives show top-dose activity change, negative = inhibition, most hits filed as inhibitors | 1.6% of 410,000 active; further: potency means the concentration at half of the fitted maximal effect; on the % scale 0 is the no-effect control and ±100 the full control effect; nearly all actives have a fitted effect of over 55% in size
# Target sequence (P43220 whole entry, looked up): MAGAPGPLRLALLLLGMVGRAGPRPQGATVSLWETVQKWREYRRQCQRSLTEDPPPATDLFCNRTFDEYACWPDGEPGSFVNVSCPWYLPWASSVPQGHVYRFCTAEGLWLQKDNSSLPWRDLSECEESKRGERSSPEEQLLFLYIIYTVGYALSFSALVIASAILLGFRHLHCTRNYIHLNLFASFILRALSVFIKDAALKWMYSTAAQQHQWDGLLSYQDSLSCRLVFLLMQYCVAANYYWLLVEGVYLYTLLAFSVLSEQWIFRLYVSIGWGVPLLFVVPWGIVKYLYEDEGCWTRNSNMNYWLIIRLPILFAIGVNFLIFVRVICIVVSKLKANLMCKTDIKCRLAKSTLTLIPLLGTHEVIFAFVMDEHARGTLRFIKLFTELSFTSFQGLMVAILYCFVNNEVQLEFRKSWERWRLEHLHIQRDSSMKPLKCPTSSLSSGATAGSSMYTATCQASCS
#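 Cells are plated, allowed 12 hours at 37 deg C, then treated with compounds for 24 hr before luciferase detection reagent is added and luminescence is read after 12 min at room temperature. The HEK293 line carries constitutively active GLP-1R with a cAMP-responsive reporter.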
# GLP1R ag – GLP-1 receptor (human) agonism. Potency, µM (titrated, usually from 45.6 µM), without a hit: top-dose activation, usual class: activators. P43220. 0.007% of 380,000 active. HEK293 GLP-1R CRE-luciferase, luminescence, 4-6 h; cells express a hypersensitive GLP-1R form. AID 624172; further: potency means the concentration at half of the fitted maximal effect; % of control where 0% means no effect
# GCN5L2 inh-1 – blocks human GCN5L2 histone acetyltransferase; AID 504327; 0.21% of 390,000 active; GCN5L2 HAT assay, ThioGlo1 CoA-SH fluorescence; Potency, µM (series often up to 58.9 µM), without a hit: at the top dose activity change, negative = inhibition, actives largely listed as inhibitors; further: potency means the concentration at half of the fitted maximal effect; on the % scale 0 is the no-effect control and ±100 the full control effect
#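 GCN5L2 (20 nM) in 50mM HEPES pH 7.5, 0.1mM EDTA, 0.01% Tween-20 preincubated 15 min with compounds at room temperature. Reaction started with H3(1-25) 75uM, acetyl-CoA 70uM, ThioGlo1 50uM; CoA-thiol fluorescence (Ex340/Em540) read at 0 and 20 min.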
# GCN5L2 inh-2 – confirmation of human GCN5L2 histone acetyltransferase inhibitors; AID 588347; Potency, µM, most hits filed as inhibitors; GCN5L2 HAT, ThioGlo1 CoA fluorescence, 20 min; shares compounds with GCN5L2 inh-1; 70% of 140 active
# * = called active by the depositor; i = inactive; ? = inconclusive; nt = not tested or not shown; [ ] = remark or other dose. Only some compounds are listed: those with a hit (about 1.8% of all), similar ones and a draw of the others. The call rests on the fitted dose curve; in most records, active means well fitted curve in the direction sought with a large enough effect; inconclusive means small, poorly fitted or top-dose-only effect, or another doubt; inactive means no such curve, though single readings can be large; an effect the other way counts as inactive or inconclusive.
SMILES,GLP1R cytotox,PTHR1 agonist,RGS4 inhibitor,GLP1R inv ag,GLP1R ag,GCN5L2 inh-1,GCN5L2 inh-2
O=C(Nc1ccc(-c2nc3ccccc3s2)c(O)c1)C1=COCCO1,-1%,-24%,-32%,58%,1%,25µM*,23*
CC1(C)CC2CC(C)(CN2C(=O)NC(=O)c2ccccc2)C1 (stereo not given),-5%,i,-11%,10%,11%,0%,nt
CN1CCN(C2CCCCC2NS(=O)(=O)c2ccccc2)CC1 (stereo not given),-1%,-26%,16%[11.4 µM],-6%,-1%,-2%,nt
O=C(Nc1cccc(S(=O)(=O)NC2=NCCC2)c1)c1cc(-c2ccco2)nc2ccccc12,7%,i,?,-11%,18%,13µM*,?
Cc1nc2ccc(NC(=O)c3cc([N+](=O)[O-])cc([N+](=O)[O-])c3Cl)cc2s1,?,-11%,?,4%,1%,?,8.1*
CCCNc1nc(N)nc(-c2cc(Cl)ccc2OC)n1,-8%,i,-23%,11%,6%,-6%,nt
CSc1ccccc1C(=O)Nc1ncn[nH]1,-3%,i,?,12%,1%,35µM*,32*
CC[C@H](C)[C@H](NC(=O)[C@H](CCCNC(=N)N)NC(=O)[C@@H](NC(=O)[C@H](CCCNC(=N)N)NC(=O)[C@H](CCCCN)NC(=O)[C@H](CCCNC(=N)N)NC(=O)[C@@H](NC(=O)[C@H](CC(N)=O)NC(=O)[C@@H](N)CS)[C@@H](C)O)[C@@H](C)CC)C(=O)N[C@@H](CCC(N)=O)C(=O)N[C@@H](CCCNC(=N)N)C(=O)NCC(=O)N1CCC[C@H]1C(=O)NCC(=O)N[C@@H](CCCNC(=N)N)C(=O)N[C@@H](C)C(=O)N[C@@H](Cc1ccccc1)C(=O)N[C@H](C(=O)N[C@H](C(=O)N[C@H](C(=O)NCC(=O)N[C@@H](CCCCN)C(=O)O)[C@@H](C)CC)[C@@H](C)O)C(C)C,nt,nt,nt,nt,nt,5%,nt
COc1ccccc1NC(=O)c1cc2c(n(-c3ccc(C)cc3)c1=O)CC(C)(C)CC2=O,-16%,-39%,19%,-1%,1%,6%,nt
CCn1c2ccccc2c2nc3cc(S(=O)(=O)N4CCOCC4)ccc3nc21,21%,-13%,-72%[11.4 µM],158%,?,?,?
CC(=O)c1ccc(-c2nc3ccccc3n2C)o1,-1%,-8%[57.5 µM],-31%,37%,-14%,?,18*
COCCN(C(=O)COC(=O)c1cc2c(s1)CCC2)c1c(N)n(Cc2ccccc2)c(=O)[nH]c1=O,-18%,i,?,-4%,-8%,?,11*
CCOC(=O)C1Nc2ccc(OC(F)(F)F)cc2C2C=CCC12 (stereo not given),3%,-42%,-40%,5%,-2%,nt,nt
C=C1C(=O)O[C@H]2C[C@]3(C)C([C@@H](OC(=O)/C(C)=C/C)[C@H]12)[C@](C)(O)CC[C@H]3O (stereo not given in full),3%,-14%,0%,4%,-6%,2%,nt
CCCNC(=O)c1ccc2c(=O)c(O)c(-c3ccsc3)[nH]c2c1,7%,-7%,0%,-3%,0%,32µM*,16*
COc1ccc(N2C(=O)c3ccccc3NC2c2ccc(OC)c(CSc3ccccn3)c2)cc1 (stereo not given),1%,-7%[57.5 µM],10%,0%,11%,-3%,nt
Cc1nn(-c2ccc(Cl)cn2)c2c1C(=O)CC(C)(C)C2Br (stereo not given),-2%,-18%,-17%,?,5%,nt,nt
O=c1[nH]c(NCCO)nc2c1C1(CCCC1)Cc1ccccc1-2,-14%,-19%,0%,-6%,-10%,-3%,nt
C=CCOC(=O)c1cc(-c2ccc(/C=C3\C(=O)NC(=O)C(C#N)=C3C)o2)ccc1Cl,-5%,-15%,?,-21%,8%,25µM*,5.1*
CC[C@H](C)[C@H](N)C(=O)N[C@@H](CC(N)=O)C(=O)N1CCC[C@H]1C(=O)N[C@H](C(=O)N[C@@H](Cc1ccc(O)cc1)C(=O)N[C@@H](CCCN=C(N)N)C(=O)N[C@@H](CC(C)C)C(=O)N[C@@H](CCCN=C(N)N)C(=O)N[C@@H](Cc1ccc(O)cc1)C(N)=O)[C@@H](C)CC,nt,nt,nt,nt,nt,-2%,nt
CCC/C=C/c1ccc(CN2C(CC(C)C)C(=O)N(Cc3cn(Cc4ccco4)nn3)CCS2(=O)=O)cc1 (stereo not given),-26%,-32%,nt,?,-2%,nt,nt
O=C(O)c1cccc(N/N=C/C2=C(Cl)c3cc(Cl)ccc3SC2)c1,281%,-69%,-39%,-10%,-6%,28µM*,14*
O=C(/C=C/c1ccco1)Nc1scc(-c2ccccc2)c1C(=O)O,-10%,-28%,-35%,?,-5%,?,?
